# Assay outcomes: PubChem, National Center for Advancing Translational Sciences (NCATS)
# TDP1 cell noCPT – qHTS for Inhibitors of human tyrosyl-DNA phosphodiesterase 1 (TDP1): qHTS in cells in absence of CPT; Potency, µM (doses to about 46.2 µM), for the others: at the top dose activity change, negative = growth inhibition, actives largely listed as inhibitors; 420,000 compounds, 15% hits; DT40 Tdp1-/- hTDP1 cells, no CPT, ATP luminescence, 48 h; AID 686978, 2013; also: potency is read from the fitted curve at half-maximal effect; % is scaled to controls: 0 for no effect and ±100 for the full control effect; nearly all actives have a fitted effect of over 55% in size
#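 Seeded 400 DT40-hTDP1 cells/well (vehicle DMSO, no 20 nM CPT); pinned compounds; ≥48 hr at 37 °C; CellTiter-Glo luminescence as viability measure.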
# DT40 TDP1 CPT – DT40-hTDP1 cell growth loss with CPT | 420,000 compounds, 12% hits | chicken DT40 Tdp1-/-;hTDP1 cells + 20 nM CPT, ATP luminescence, 48 h | Potency, µM (series often up to 46.2 µM), for the others: at the top dose activity change, negative = growth inhibition, hits mostly inhibitors; also: potency is read from the fitted curve at half-maximal effect; % is scaled to controls: 0 for no effect and ±100 for the full control effect; nearly all actives have a fitted effect of over 55% in size
#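 Cell growth measured by CellTiter-Glo luminescence after a minimum 48 h, 37 C compound exposure with 20 nM CPT in Tdp1-knockout DT40 cells stably expressing hTDP1, seeded 400/well; qHTS titration format.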
# IL1B secr inh – blocks inflammasome-driven IL-1 beta release | THP-1 LPS/ATP IL-1B secretion, AlphaLISA, 16 h; active compounds read low | 360,000 compounds, 4.7% hits | activity change, % at 57.5 µM; in the data active = activity change below about -50%; inconclusive = mostly about -30% to -49%; also: % is scaled to controls: 0 for no effect and ±100 for the full control effect
#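 Secreted IL-1B measured by AlphaLISA bead assay after 16 h compound exposure of THP-1 cells; compounds (final up to 57.5 uM) added 1 h before LPS (250 ng/mL) and ATP (1.25 mM) stimulation; lower signal means less secretion.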
# ClpP mod – qHTS Assay for Activators of ClpP; Potency, µM (top dose mostly 57.5 µM), for the others: at the top dose activity change, negative = active; purified B. subtilis ClpP, FRET peptide cleavage, 20 min; 340,000 compounds, 1.9% hits; AID 651965, 2013; active = well fitted falling curve with a large enough effect; inconclusive = small, poorly fitted or top-dose-only effect; inactive = no such curve, though single readings can be large or run the other way; also: potency is read from the fitted curve at half-maximal effect; the source files actives as falling curves though it sought activators and does not explain the sign; nearly all actives have a fitted effect of over 65% in size
#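 Purified B. subtilis ClpP, 10 microg/mL final in Tris/HCl pH8 with KCl, BSA, glycerol and Tween-20, cleaved an Abz/nitrotyrosine-quenched decapeptide. Fluorescence (ex 320, em 430) was read at 0 and 20 min at room temperature. Delta was normalized to 5.8 microM ADEP and DMSO/no-enzyme controls.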
# DRD3 agonist – D3 dopamine receptor (human) agonism. P35462. D3R DiscoveRx beta-arrestin cells, luminescence, 90 min. 410,000 compounds, 0.58% hits. max activation, %; in the data active = max activation above about 30%; also: 0% is about no effect
#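 Agonist-mode cell screen: cells plated at 1500/well and incubated overnight at 37 °C, then exposed to library compounds for 90 min at 37 °C. Detection reagent was added for 30–60 min at room temperature, and luminescence was read.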
# D3 antag – antagonists of human D3 dopamine receptor; P35462; D3R cells, DiscoveRx beta-arrestin luminescence, antagonist mode; active compounds read low; max response, negative = inhibition, %; 360,000 compounds, 2.5% hits; in the data active = max response below about -50%; inconclusive = no clear call, values can overlap the other calls; also: % is scaled to controls: 0 for no effect and ±100 for the full control effect
#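 Cells plated overnight at 1500 cells/well, then exposed to library compounds with dopamine controls for 90 minutes at 37 degrees C. DiscoveRx reagent added for 30–60 minutes at room temperature; luminescence read, quantitative HTS format.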
# The depositor's hits bear a star; ? = inconclusive; . = not tested or not shown; [ ] = another dose, or the depositor's remark. Sampled rows, rich in hits. Any-hit rate of the full collection: about 21%. Unless noted, calls follow the shape of the dose curve; as a rule, active = well fitted inhibition curve with a large enough effect; inconclusive = small, poorly fitted or top-dose-only effect; inactive = flat fitted curve, though single readings scatter.
SMILES,TDP1 cell noCPT,DT40 TDP1 CPT,IL1B secr inh,ClpP mod,DRD3 agonist,D3 antag
CC(CCc1ccc(O)cc1)N1CCC(Oc2ccc(C(=O)N3CCCC3)cc2)CC1 (stereo unspecified),-4.3%,7.1%,-5.6,-5.8%,73.2*,4.5
COc1ccc(N2CCN(S(=O)(=O)/C=C/c3ccccc3)CC2)cc1,-8.6%,-17.9%,-23.1,-2.1%,-6.4,-5.9
CCOc1ccc(CCNC(=O)CSCc2ccc(C)cc2)cc1OCC,?,?,11.4,-1.2%,-1.1,7.1
Cc1ccc(S(=O)(=O)NCc2ccccc2)cc1C(=O)N1CCN(c2ccccc2)CC1,?,?,28.0,-0.9%,6.2,-14.7
C=CCOc1c(Br)cc(CNc2ccc(NC(=O)C(C)C)c(OC)c2)cc1OCC,16.4µM*,20.6µM*,-16.2,5.0%,-0.9,2.1
Cc1ccc(C2=NNC(=Nc3ccc(F)cc3)SC2)cc1,?,?,-74.3*,.,-0.1,2.0
O=C(CNCC1CCCCC1)Nc1ccc(OC(F)(F)F)cc1,-10.1%,-15.4%,-101.3*,.,-14.7,-9.3
OC(c1ccccc1)(c1ccc(F)cc1)C(c1ccccc1)N1CCOCC1 (stereo unspecified),18.4µM*,16.4µM*,-1.9,0.7%,-7.4,4.1
CCCCOc1ccc(S(=O)(=O)n2nc(C)c(S(=O)(=O)N3CCC(C)CC3)c2C)cc1,-12.5%,-18.8%,.,0.1%,2.8,.
Cc1ccc2nc(-c3cccc(Br)c3)c(Cc3cccc(Cl)c3)n2c1,18.4µM*,?,-1.9,-16.3%,-5.6,?
COc1ccc(CN2CCN(Cc3c[nH]c4ccccc34)CC2CCO)cc1C (stereo unspecified),9.2µM*,6.51µM*,?,-3.9%,-20.5,-23.4
Cc1ccc2c(c1)c1c3n2CCCN(Cc2ccccc2)C3CCC1 (stereo unspecified),?,?,-6.7,?,-18.1,-4.1
Cc1cc(C)cc(NS(=O)(=O)c2ccc3[nH]cc(C(=O)NC4CCCCC4)c(=O)c3c2)c1,16.4µM*,23.1µM*,.,6.6%,6.4,.
O=S(=O)(c1ccc2c(c1)OCCO2)N1CCN(CCc2ccccc2)CC1,-13.2%,-28.9%,.,-4.7%,.,.
CCn1c(/C=C/N(C(C)=O)c2ccccc2)[n+](CC)c2ccc(Cl)cc21,14.6µM*,16.4µM*,12.6,-2.4%,-3.8,17.6
COc1ccc(-n2nc3c(N4CCCC(C(=O)NCc5ccc(C)cc5)C4)nnc(C)c3c2C)cc1 (stereo unspecified),3.26µM*,4.61µM*,.,?,7.2,.
CCCCNC(=O)C(NC(=O)c1ccc(C(F)(F)F)cc1)C(=O)c1ccccc1 (stereo unspecified),4.2%,-16.3%,17.5,1.7%,-0.4,13.7
CCOc1ccc2[nH]c(=O)c(CN(Cc3cccs3)Cc3nnnn3C(C)(C)C)cc2c1,15.8µM*,20.6µM*,?,-2.1%,5.3,-10.7
CCc1ccc(CSc2nc(-c3ccccc3F)nc3c2Cc2c(CO)cnc(C)c2O3)cc1,-21.7%,?,.,-0.3%,6.6,.
Cc1cc(Cl)cc(Br)c1OCCCNCC(C)O (stereo unspecified),?,-7.0%,-5.9,.,-1.1,-0.3
N[C@H]1CONC1=O,14.3%,4.2%,-5.6,-1.4%,0.5,5.9
COc1ccc(NC(=O)CSc2nnc3n2CCCCC3)cc1OC,0.206µM*,1.9%,?,-2.6%,-4.1,-8.5
COc1ccc(S(=O)(=O)N2CCN(C(c3ccccc3)c3ccccc3)CC2)cc1NC(C)=O,-13.5%,?,-17.3,0.3%,0.3,0.0
Nc1nnc(CC(=O)N/N=C\c2ccc(-c3cccc(Cl)c3)o2)s1,3.0%,10.0%,0.0,-12.2%,-5.0,2.4
COc1cccc(-c2nc3c(c(SCC(=O)Nc4cc(C)ccc4C)n2)Cc2c(CO)cnc(C)c2O3)c1,-4.2%,-22.3%,.,0.1%,-16.5,.
SMILES,TDP1 cell noCPT,DT40 TDP1 CPT,IL1B secr inh,ClpP mod,DRD3 agonist,D3 antag
CC(=O)c1sc(N)c(C(=O)OC(C)C)c1C,1.1%,-4.1%,-5.0,0.4%,0.8,8.3
Cc1csc(NC(=S)NC(=O)c2ccccc2)n1,18.4µM*,?,18.7,.,0.4,-28.0
Cc1ccc(-c2nc3sc4c(c3c(=O)n2N)CC(C)(C)OC4)cc1,?,-16.6%,?,63.7%,3.3,9.4
O=C1CCCCC1C(Nc1ccc(Br)cc1)c1ccccc1 (stereo unspecified),0.6%,2.3%,-71.8*,1.8%,2.3,-2.0
Cc1ccc(Nc2cc(C)c(O)c(C)c2)cc1,5.17µM*,5.17µM*,?,-2.2%,7.8,3.6
O=C(Nc1ccc(CN2CCOCC2)cc1)c1cccs1,-16.9%,-1.3%,2.2,0.6%,0.4,-10.0
NC1=C(Br)C(=O)c2ncccc2C1=O,1.64µM*,0.651µM*,-97.6*,-3.0%,-13.2,?
COc1ccc(C(C(=O)NC(C)(C)C)N(C(=O)CCC(=O)Nc2cc(C)on2)c2cc(C)cc(C)c2)cc1 (stereo unspecified),20.6µM*,?,-1.9,.,0.7,0.5
O=C(Nc1ccccc1Cl)C1(c2ccccc2)CC1(Cl)Cl (stereo unspecified),11.6µM*,-18.2%,6.5,-0.7%,2.6,6.5
CCOC(=O)/C(N=Nc1sc(C(=O)OC)c(C)c1C(=O)OCC)=C(\O)CCl,14.6µM*,?,11.7,-2.3%,-3.9,-1.7
CCOc1ccc(S(=O)(=O)Nc2cccc(-c3ccc(OCC)nn3)c2)cc1,16.4µM*,11.6µM*,.,-0.3%,-4.6,.
CSc1ccccc1NC(=O)Cn1nc([N+](=O)[O-])cc1C,3.0%,-1.0%,11.5,.,0.4,10.5
O=C(CC(SCCO)c1ccc2c(c1)OCO2)c1ccco1 (stereo unspecified),18.4µM*,20.6µM*,-56.4*,-1.1%,-2.6,-20.3
COc1ccc([N+](=O)[O-])c(OC)c1C(=O)NC(=O)Nc1nc(C)nc(C)n1,22.2%,-8.2%,0.4,-2.0%,4.6,-0.1
COc1ccc(Oc2ncc3nc(-c4cn(C)c5ccccc45)c(=O)n(C)c3n2)cc1,-8.5%,-9.9%,.,.,.,.
CC(OC(=O)CNC(=O)C1CCCCC1)C(=O)NCc1ccccc1 (stereo unspecified),-20.5%,-5.7%,18.3,.,13.2,13.1
Cc1oc2ncn(C)c(=O)c2c1C(=O)Nc1ccccn1,0.4%,15.8%,.,-2.3%,0.9,.
CCCC[n+]1ccn(C2=C([O-])c3ccccc3C(=O)/C2=N\S(=O)(=O)c2ccc(Cl)cc2)c1,9.2µM*,8.2µM*,42.7,0.5%,-0.9,-15.2
Cc1ccc(-n2[nH]c(C)c(/C=N/n3c(C)nc4ccccc4c3=O)c2=O)cc1,23.1µM*,6.51µM*,36.6,-2.6%,-11.8,3.9
CC(=O)Nc1cc(-c2ccc(S(C)(=O)=O)cc2)cn2c(-c3ccc(F)cc3)cnc12,?,?,?,-8.5%,0.5,3.9
